# In paper PMC7862700, “An all-to-all approach to the identification of sequence-specific readers for epigenetic DNA modifications on cytosine”:
# What was measured:
# Test in all cases: DAPPL (digital affinity profiling via proximity ligation, sequencing); 10 mM Tris-HCl pH 7.5, 50 mM NaCl, 1 mM DTT, 4% glycerol, room temperature, 30 min; GST-TFs on glutathione beads, 16-mer random dsDNA library, 0.1% formaldehyde crosslink after washing; high values mean tight binding
# Conditions in all cases: protein: recombinant; tags: N-terminal GST; dsDNA, one strand shown
# EHF = target: T1, EHF (Homo sapiens, UniProt Q9NZC4 1-300)
# T1 sequence: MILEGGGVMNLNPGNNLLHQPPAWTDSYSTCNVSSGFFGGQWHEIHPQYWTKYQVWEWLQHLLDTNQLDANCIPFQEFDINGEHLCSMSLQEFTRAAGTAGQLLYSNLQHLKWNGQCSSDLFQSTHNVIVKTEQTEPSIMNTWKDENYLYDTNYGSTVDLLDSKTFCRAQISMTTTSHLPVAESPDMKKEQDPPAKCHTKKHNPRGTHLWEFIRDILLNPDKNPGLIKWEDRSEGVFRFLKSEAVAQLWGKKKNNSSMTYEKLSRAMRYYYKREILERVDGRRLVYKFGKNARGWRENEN
# Outline: (§1)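 Beads coated with glutathione captured GST-fused human transcription factors that had been expressed in yeast, and the factors were then given DNA barcodes and pooled with a tag-only sample. The pools were incubated with 200 nmole of a random double-stranded 16-mer DNA library in Tris/NaCl/DTT/glycerol buffer for 30 min at room temperature, washed, crosslinked with 0.1% formaldehyde and proximity-ligated with BsaI/T4 ligase at 37 °C for 1 h. PCR amplification and Illumina NextSeq500 sequencing came last. Binding signal is each hexamer's read frequency for a factor divided by its frequency for the tag-only sample.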
# ELK3 = target: T2, ELK3 (Homo sapiens, UniProt P41970 1-407)
# T2 sequence: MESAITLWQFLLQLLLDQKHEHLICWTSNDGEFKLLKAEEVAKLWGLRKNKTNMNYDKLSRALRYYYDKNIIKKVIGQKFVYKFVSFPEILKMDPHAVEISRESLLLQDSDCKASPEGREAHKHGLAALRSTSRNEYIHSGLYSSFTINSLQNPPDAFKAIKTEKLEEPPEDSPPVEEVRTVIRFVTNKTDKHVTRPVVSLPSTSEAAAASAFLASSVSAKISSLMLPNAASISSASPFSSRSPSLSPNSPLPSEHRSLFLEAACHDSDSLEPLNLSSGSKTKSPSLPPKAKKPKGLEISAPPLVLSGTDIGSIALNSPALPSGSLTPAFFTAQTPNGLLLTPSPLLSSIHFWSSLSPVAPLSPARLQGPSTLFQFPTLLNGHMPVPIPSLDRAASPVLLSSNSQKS
# Outline: as §1
# SPIC = target: T3, SPIC (Homo sapiens, UniProt Q8N5J4 1-248)
# T3 sequence: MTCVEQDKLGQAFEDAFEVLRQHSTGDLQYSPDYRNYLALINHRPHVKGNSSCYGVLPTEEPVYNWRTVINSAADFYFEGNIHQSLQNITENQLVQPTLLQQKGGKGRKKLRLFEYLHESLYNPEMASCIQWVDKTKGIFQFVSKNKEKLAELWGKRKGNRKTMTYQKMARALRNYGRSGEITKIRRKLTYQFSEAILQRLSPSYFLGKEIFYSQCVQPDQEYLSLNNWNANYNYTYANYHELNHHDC
# Outline: as §1
# ELF4 = ELF4 (Homo sapiens, UniProt Q99607 1-663)
# Outline: as §1
# ELF3 = target: T4, ELF3 (Homo sapiens, UniProt P78545 1-371)
# T4 sequence: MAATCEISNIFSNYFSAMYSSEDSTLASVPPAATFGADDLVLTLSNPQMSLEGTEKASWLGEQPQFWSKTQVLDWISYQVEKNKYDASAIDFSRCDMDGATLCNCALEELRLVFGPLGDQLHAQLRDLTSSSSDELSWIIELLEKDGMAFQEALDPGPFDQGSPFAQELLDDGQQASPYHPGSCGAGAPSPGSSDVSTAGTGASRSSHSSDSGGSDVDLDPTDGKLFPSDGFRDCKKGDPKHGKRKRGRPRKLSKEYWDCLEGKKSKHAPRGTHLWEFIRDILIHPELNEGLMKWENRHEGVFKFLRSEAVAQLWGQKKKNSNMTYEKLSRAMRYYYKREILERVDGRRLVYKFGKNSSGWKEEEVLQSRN
# Outline: as §1
# ETV1 = ETV1 (Homo sapiens, UniProt P50549 1-477)
# Outline: as §1
# ERF = target: T5, ERF (Homo sapiens, UniProt P50548 1-548)
# T5 sequence: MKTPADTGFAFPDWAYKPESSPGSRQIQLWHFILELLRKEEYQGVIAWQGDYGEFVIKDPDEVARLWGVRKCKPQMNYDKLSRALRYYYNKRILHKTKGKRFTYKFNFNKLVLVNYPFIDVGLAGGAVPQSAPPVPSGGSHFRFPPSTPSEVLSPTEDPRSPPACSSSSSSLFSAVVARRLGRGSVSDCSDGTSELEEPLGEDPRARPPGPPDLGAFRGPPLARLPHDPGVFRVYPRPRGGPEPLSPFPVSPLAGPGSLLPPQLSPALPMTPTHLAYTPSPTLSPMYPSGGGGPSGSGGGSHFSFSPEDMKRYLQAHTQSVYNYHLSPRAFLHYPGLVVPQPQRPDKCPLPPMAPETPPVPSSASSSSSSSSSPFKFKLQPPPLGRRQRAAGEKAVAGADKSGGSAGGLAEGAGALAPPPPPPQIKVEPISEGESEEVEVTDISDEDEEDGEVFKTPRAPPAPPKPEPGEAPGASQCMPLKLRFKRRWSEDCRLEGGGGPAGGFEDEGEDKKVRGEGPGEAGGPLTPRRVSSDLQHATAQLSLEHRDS
# Outline: as §1
# ETV7 = target: T6, ETV7 (Homo sapiens, UniProt Q9Y603 1-341)
# T6 sequence: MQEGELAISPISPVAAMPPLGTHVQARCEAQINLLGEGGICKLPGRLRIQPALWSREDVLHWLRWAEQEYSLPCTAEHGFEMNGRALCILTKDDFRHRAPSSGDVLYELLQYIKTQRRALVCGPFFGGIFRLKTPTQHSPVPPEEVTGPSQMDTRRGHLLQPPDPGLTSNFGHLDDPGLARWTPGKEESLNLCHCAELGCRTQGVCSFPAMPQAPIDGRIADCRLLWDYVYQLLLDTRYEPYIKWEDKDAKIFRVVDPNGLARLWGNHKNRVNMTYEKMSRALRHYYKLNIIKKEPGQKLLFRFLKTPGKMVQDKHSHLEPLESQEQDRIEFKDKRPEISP
# Outline: as §1
# Chain of ETV1 (P50549 whole entry): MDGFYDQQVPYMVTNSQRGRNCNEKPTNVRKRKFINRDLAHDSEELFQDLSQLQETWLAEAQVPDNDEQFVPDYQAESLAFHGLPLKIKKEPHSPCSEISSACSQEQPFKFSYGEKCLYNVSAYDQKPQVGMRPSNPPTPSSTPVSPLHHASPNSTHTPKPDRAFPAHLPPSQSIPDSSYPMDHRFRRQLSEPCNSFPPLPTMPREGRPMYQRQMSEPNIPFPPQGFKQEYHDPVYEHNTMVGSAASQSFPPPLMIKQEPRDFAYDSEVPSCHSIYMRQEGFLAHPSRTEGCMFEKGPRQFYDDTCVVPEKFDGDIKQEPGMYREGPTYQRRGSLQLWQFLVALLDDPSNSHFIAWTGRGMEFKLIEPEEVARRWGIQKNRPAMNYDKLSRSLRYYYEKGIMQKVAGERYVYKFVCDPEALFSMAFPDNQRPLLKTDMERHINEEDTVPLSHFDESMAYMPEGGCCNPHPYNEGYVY
# Chain of ELF4 (Q99607 whole entry): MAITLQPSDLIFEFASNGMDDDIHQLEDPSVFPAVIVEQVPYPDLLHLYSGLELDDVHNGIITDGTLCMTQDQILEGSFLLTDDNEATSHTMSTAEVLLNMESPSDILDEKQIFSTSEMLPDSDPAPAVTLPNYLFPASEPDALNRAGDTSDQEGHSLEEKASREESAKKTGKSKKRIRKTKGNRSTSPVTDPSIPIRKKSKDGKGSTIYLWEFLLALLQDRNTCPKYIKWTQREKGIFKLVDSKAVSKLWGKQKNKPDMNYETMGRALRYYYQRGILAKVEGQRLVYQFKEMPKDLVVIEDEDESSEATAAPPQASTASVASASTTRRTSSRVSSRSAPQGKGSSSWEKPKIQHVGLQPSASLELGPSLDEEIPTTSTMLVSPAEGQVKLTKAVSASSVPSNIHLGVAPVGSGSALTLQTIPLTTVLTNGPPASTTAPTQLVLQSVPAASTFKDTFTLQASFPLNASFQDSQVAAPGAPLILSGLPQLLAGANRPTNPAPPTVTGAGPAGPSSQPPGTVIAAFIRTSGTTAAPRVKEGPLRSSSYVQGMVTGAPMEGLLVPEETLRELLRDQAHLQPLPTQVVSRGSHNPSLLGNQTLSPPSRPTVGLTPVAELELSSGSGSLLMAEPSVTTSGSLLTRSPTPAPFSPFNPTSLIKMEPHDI
sequence,measurement,setting,value
AGATCT,binding signal,EHF,"1.04 fold enrichment (6-mer frequency, TF over GST control)"
same,binding signal,ELK3,"1.07 fold enrichment (6-mer frequency, TF over GST control)"
same,binding signal,SPIC,"1.07 fold enrichment (6-mer frequency, TF over GST control)"
same,binding signal,ELF4,"1.01 fold enrichment (6-mer frequency, TF over GST control)"
same,binding signal,ELF3,"1.09 fold enrichment (6-mer frequency, TF over GST control)"
same,binding signal,ETV1,"1.1 fold enrichment (6-mer frequency, TF over GST control)"
same,binding signal,ERF,"1.05 fold enrichment (6-mer frequency, TF over GST control)"
same,binding signal,ETV7,"1.05 fold enrichment (6-mer frequency, TF over GST control)"
